Source: PubChem BioAssay
SSB-PriA inh = K. pneumoniae PriA-SSBct interaction inhibition; AlphaScreen SSBct-PriA binding, biotinylated peptide; inhibition, % at 33 µM; 430,000 compounds, 0.6% hits; AID 1272365; in the data active = inhibition mostly above about 37%, no sharp cut-off; inactive = mostly below about 20%;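 note: plate controls were negative control peptide for no effect and reference peptide for full effect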
PfHsp40 rescue = restores yeast growth despite PfHsp40 toxicity. growth rescue, % at 12.5 µM. 340,000 compounds, 0.68% hits. S. cerevisiae expressing PfHsp40, growth rescue, ATP luminescence; in the data active = growth rescue above about 28%, passing the limit was not always enough;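 note: yeast W303a lacking pdr1 and pdr3 grown in galactose medium; growth measured after three days at 30 °C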
MazEF act = activators of E. coli MazEF toxin-antitoxin RNase; P0AE70; FAM/BHQ RNA-DNA oligo cleavage fluorescence, 5 h; activation, % at 20 µM; 350,000 compounds, 0.32% hits; in the data active = activation above about 50%
Target sequence (P0AE70 whole entry, looked up): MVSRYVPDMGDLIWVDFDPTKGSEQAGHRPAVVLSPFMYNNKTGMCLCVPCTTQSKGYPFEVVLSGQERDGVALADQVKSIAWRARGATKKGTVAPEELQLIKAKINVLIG
PrPC TRFRET = cell surface PrPC inhibition, primary TR-FRET screen; P04156; TR-FRET read-out; inhibition, % at 13.8 µM; 370,000 compounds, 0.43% hits; AID 720596; in the data active = inhibition above about 24%; note: 0% = median of the test wells and 100% = reference compound wells
PrP UTR inh = inhibition of PrP 5' UTR reporter expression; 340,000 compounds, 0.35% hits; inhibition, % (no concentration beside the values); cell-based PrP 5' UTR mRNA reporter, plate reader; in the data active = inhibition above about 52%; note: 0 = median of the neutral control wells
* hit, by the source's call; ! = a repeat was not active. Shown are actives, neighbours in structure and some others; about 1.8% of the full set was active somewhere.

For CC(C)(C)C1CCC(=NNS(=O)(=O)c2ccc(Br)cc2)CC1 (stereo not given) the results were SSB-PriA inh -9, PfHsp40 rescue 0, MazEF act 66*, PrPC TRFRET -7 and PrP UTR inh -25.
For CCN1C(=O)/C(=C2\C=Cc3ccccc3N2CC)OC1=S the results were SSB-PriA inh 41, PfHsp40 rescue -1, MazEF act 235*, PrPC TRFRET -13 and PrP UTR inh -45.
Screening CC(=O)OCCn1c2nc(=O)[nH]c(=O)c-2nc2cc(C)c(C)cc21 returned SSB-PriA inh -26, PfHsp40 rescue -2, MazEF act 480*, PrPC TRFRET -69 and PrP UTR inh -12.
For Cc1nnc(N2C(=O)C(O)=C(C(=O)c3ccco3)C2c2ccc(C(C)(C)C)cc2)s1 (stereo not given) the results were SSB-PriA inh -5, PfHsp40 rescue 1, MazEF act 192*, PrPC TRFRET -2 and PrP UTR inh -1.
For N#Cc1nc(-c2ccc(F)cc2)oc1N1CCCCC1 the results were SSB-PriA inh 10, PfHsp40 rescue 0, MazEF act 5, PrPC TRFRET 4 and PrP UTR inh -6.
`CCCCn1c(NS(=O)(=O)c2ccc(C)cc2)c(S(=O)(=O)c2ccc(C)cc2)c2nc3ccccc3nc21` gave SSB-PriA inh 62*.
`COCCCNC(=O)c1csc([C@@H]2O[C@H](CO)[C@H](O)[C@H](O)[C@H]2O)n1` gave PrPC TRFRET -3.
CC(C)(C)c1ccc(C(=O)NN=C2CCCC2)cc1 was read as SSB-PriA inh -12, PfHsp40 rescue 0, MazEF act 6, PrPC TRFRET -3 and PrP UTR inh -14.
O=S(=O)(c1ccccc1)C1CC2CCC(C1)N2S(=O)(=O)C1CC1 (stereo not given) was read as SSB-PriA inh 91*.
O=[N+]([O-])c1cc(Cl)ccc1Nc1ccc(O)cc1 was read as SSB-PriA inh 103*.
CCn1ccnc1C(O)c1cccc2ccccc12 (stereo not given) was read as SSB-PriA inh 0, PfHsp40 rescue -1, MazEF act -1, PrPC TRFRET 10 and PrP UTR inh 11.
c1ccc(-c2nc(N3CCCC3)c3ccccc3n2)nc1 was read as SSB-PriA inh 54.
`CN(C)c1cc2c3ccccc3n(C)c2cc1N` gave SSB-PriA inh 66*, PfHsp40 rescue -1, MazEF act 1, PrPC TRFRET -4 and PrP UTR inh 8.
Screening [O-]C(=C(C(=S)Nc1cccc2ccccc12)[n+]1ccccc1)c1ccc2c(c1)OCCO2 returned PfHsp40 rescue 35*, MazEF act 6 and PrP UTR inh -12.
`Cc1cccc(-n2ncc3c(N(CCO)CCO)ncnc32)c1` gave SSB-PriA inh -4, PfHsp40 rescue 0, MazEF act -1, PrPC TRFRET 8 and PrP UTR inh -66.
For CC(C)c1nc(-c2ccccn2)cs1 the results were SSB-PriA inh 7.
`Cn1cnc([N+](=O)[O-])c1Sc1ncccc1N` gave SSB-PriA inh -2, PfHsp40 rescue 4, MazEF act -9, PrPC TRFRET -8 and PrP UTR inh -10.
Screening CCN(CC)c1ccc(/C=N/NC(=O)CN2CCCc3ccccc32)cc1 returned PfHsp40 rescue 0, MazEF act 0, PrPC TRFRET 3 and PrP UTR inh -38.
For O=C(CSc1nnnn1-c1ccc(Cl)cc1)NC1CCS(=O)(=O)C1 (stereo not given) the results were SSB-PriA inh -2, PfHsp40 rescue 0, MazEF act 5, PrPC TRFRET 1 and PrP UTR inh -6.
O=C(CN1CCCc2ccccc21)N/N=C/c1c(O)ccc2ccccc12 was read as PfHsp40 rescue 179*, MazEF act 16, PrPC TRFRET 2 and PrP UTR inh -14.
`O=C(O)CC(NC(=O)C1c2ccccc2Oc2ccccc21)c1ccc(OC2CCCC2)cc1` (stereo not given) gave SSB-PriA inh -6, PfHsp40 rescue 0, MazEF act -1, PrPC TRFRET 14 and PrP UTR inh -1.
For Cc1cc(C(=O)Nc2ccc(Nc3ccccc3)cc2)ccc1[N+](=O)[O-] the results were SSB-PriA inh 54*, PfHsp40 rescue 2, MazEF act 29, PrPC TRFRET -2 and PrP UTR inh -22.
Cc1ccc(-n2sc3ccccc3c2=O)cc1 was read as SSB-PriA inh 10, PfHsp40 rescue 80*, MazEF act -3, PrPC TRFRET 2 and PrP UTR inh -45.
